In the library only some 0.84% were active in any assay of this set; here they are far more common.
NR5A2 inv ag = LRH-1 (NR5A2) inverse agonists, primary screen, cell-based, luminescence, HEK293T, StAR-luciferase reporter; Nuclear receptor subfamily 5 group A member 2 (Homo sapiens), O00482; LRH-1 transfected, 24 h; inhibition, % at 3.6 µM; 0.13% of 360,000 active; AID 602396, 2012;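 active means inhibition above the mean inhibition of all tested compounds plus 3 SD, cut at about 73% in these data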;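 further: 0% = DMSO wells and 100% = reporter-only cells lacking LRH-1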
Target sequence (O00482 whole entry, looked up): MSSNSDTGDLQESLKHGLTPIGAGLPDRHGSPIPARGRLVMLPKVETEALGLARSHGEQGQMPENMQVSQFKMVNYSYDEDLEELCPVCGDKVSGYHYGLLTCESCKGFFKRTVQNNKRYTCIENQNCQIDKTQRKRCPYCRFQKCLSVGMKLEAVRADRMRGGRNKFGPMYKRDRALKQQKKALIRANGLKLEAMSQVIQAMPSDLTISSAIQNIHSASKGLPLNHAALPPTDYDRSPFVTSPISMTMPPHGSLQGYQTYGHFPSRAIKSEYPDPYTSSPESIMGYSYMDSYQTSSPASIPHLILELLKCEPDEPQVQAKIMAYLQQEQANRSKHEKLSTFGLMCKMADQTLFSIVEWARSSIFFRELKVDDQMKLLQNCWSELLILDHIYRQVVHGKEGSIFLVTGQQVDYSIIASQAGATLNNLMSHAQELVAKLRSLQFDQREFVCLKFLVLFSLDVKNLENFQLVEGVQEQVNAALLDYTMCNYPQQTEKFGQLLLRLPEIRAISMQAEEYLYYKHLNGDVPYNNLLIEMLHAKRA
SRC1 inh = SRC1 coactivator transcriptional activity inhibitors, primary screen, cell-based, luminescence. Nuclear receptor coactivator 1 (Homo sapiens), Q15788. HEK293 GAL4-SRC1 luciferase reporter. inhibition, % at 3.6 µM. 0.12% of 360,000 active. AID 588354, 2011;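 active means inhibition above the campaign mean plus 3 SD, with each screening campaign given its own cutoff, cut at about 60% in these data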;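 further: 0% = DMSO treated cells and 100% = gossypol at 36 µM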
SRC3 inh = SRC3 coactivator transcriptional activity inhibitors, primary screen, cell-based, luminescence. HEK293 GAL4-SRC3 luciferase reporter. inhibition, % at 3.6 µM. 0.17% of 360,000 active. AID 588352, 2011;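 active means inhibition above a per-campaign cutoff, the mean of all compounds plus 3 SD, cut at about 60% in these data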;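 further: 0% = DMSO-treated cells and 100% = gossypol-treated cells at 36 µM; higher means less SRC3-driven luciferase light from the GAL4 reporter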
SRC2 inh = inhibition of GAL4-SRC2 driven luciferase reporter, primary screen, SRC2 inhibitor project, cell-based, luminescence; HEK293 GAL4-SRC2 luciferase reporter; 0.17% of 370,000 active; Nuclear receptor coactivator 2 (Homo sapiens), Q15596; AID 651957, 2012; inhibition, % at 9 µM;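 active means inhibition above the mean inhibition of all tested compounds plus 3 SD, set per campaign, cut at about 52% in these data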;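 further: 0% = DMSO treated cells and 100% = cells given Gossypol at 36 µM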
NR2F2 inh = NR2F2 transcriptional activity inhibitors, primary screen, cell-based, luciferase reporter, HEK293T, luminescence. AID 686940, 2013. inhibition, % at 8.6 µM. 0.7% of 370,000 active. HEK293T NGFI-A luciferase reporter;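 active means inhibition above a per-plate cutoff, mean inhibition of test wells between control levels plus 3 SD, cut at about 38% in these data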;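 further: cells cotransfected with COUP-TFII expression vector driving the NGFI-A reporter; 0% = median of COUP-TF2 test wells and 100% = reporter-only cells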
VP16 Luc counter = Gal4-VP16 luciferase reporter inhibitors, counter-screen for COUP-TFII antagonist project, cell-based, luminescence, HEK293; shares compounds with NR2F2 inh; inhibition, % at 8.5 µM; 25% of 2,500 active; in the data active means inhibition above about 13%
COUP-TFII conf = NR2F2 transcriptional activity inhibitors, confirmation, cell-based, luciferase reporter, HEK293, triplicate. HEK293 NGFI-A luciferase reporter, luminescence. 45% of 2,500 active. inhibition, % at 8.5 µM. AID 687008, 2013. shares compounds with NR2F2 inh;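 active means mean inhibition over three repeats above a set limit taken from the earlier primary screen, cut at about 38% in these data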;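 further: 100% = cells given the luciferase reporter alone without the COUP-TF2 vector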
* hit, by the source's call; nt = not tested or not shown; ! = a repeat was not active.

SMILES | NR5A2 inv ag | SRC1 inh | SRC3 inh | SRC2 inh | NR2F2 inh | VP16 Luc counter | COUP-TFII conf
Brc1cccc(CN2CCN(c3ncc(Cc4ccccc4)cn3)CC2)n1 | nt | nt | nt | 26 | 16 | nt | nt
Cn1c(CN2CCCCC2)nc2cc(NC(=O)c3ccc(Cl)cc3)ccc21 | 29 | 10 | -2 | -17 | 62* | -12 | 48*
O=C(Nc1nc(-c2ccc(F)cc2)cs1)C1CCN(C(=O)c2ccc(F)cc2)CC1 | 1 | 3 | 2 | 30 | 58* | 4 | 46*
Cc1ccc(C(=O)Nc2cnc3ccccc3c2)cc1 | 21 | 31 | 33 | 72* | 71* | 24* | 48*
O=C(Nc1ccc(C(=O)OC2CCCCC2)cc1)c1ccncc1 | 18 | -9 | 12 | 10 | 53* | -8 | 13
Cc1ccc(C2c3c(n[nH]c3C)C(=O)N2c2ccccc2)cc1 (centres undefined) | nt | nt | nt | 4 | -7 | nt | nt
CN(Cc1ccc(Cl)c(Cl)c1)C(=O)c1cccc(S(=O)(=O)N2CCN(Cc3ccccc3)CC2)c1 | 12 | -1 | 26 | 15 | 21 | nt | nt
COc1cccc(NC(=O)c2ccc(CN3CCc4ccccc4C3)cc2)c1 | 1 | -6 | -4 | -23 | 54* | -46 | 18
O=C(N/N=C/c1cccc2ccccc12)c1ccncc1 | 1 | 6 | -6 | -10 | 2 | nt | nt
CC(NC(=O)c1cc(COc2ccc3ncccc3c2)on1)c1ccc(F)cc1 (centres undefined) | 40 | 10 | 28 | 21 | 69* | 0 | 58*
CCOc1ccc(OCC)c(NC(=O)C2CCCN2S(=O)(=O)c2cccc3cccnc23)c1 (centres undefined) | 7 | 12 | 24 | -38 | 40* | 1 | 12
O=[N+]([O-])c1ccc(Sc2cccc[n+]2[O-])c2nonc12 | 90* | 89* | 84* | 93* | 101* | 96* | 105*
CCN(CC)CCC(=O)N1C/C(=C/c2ccccc2)C(=O)/C(=C\c2ccccc2)C1 | 70 | -85 | -8 | 37 | 74* | 67* | 65*
CN(CC(=O)Nc1ccccc1Cl)C(=O)c1cccc(S(=O)(=O)N2CCN(c3ccc(F)cc3)CC2)c1 | 28 | 4 | 11 | 19 | 30 | nt | nt
CC1CN(S(=O)(=O)c2cccc(C(=O)NCCCn3ccnc3)c2)CC(C)O1 (centres undefined) | -2 | -8 | 7 | -4 | 5 | nt | nt
CCN(CC)C(=O)c1cccc(-c2csc(C(C)(O)c3cccc(F)c3)n2)c1 (centres undefined) | -18 | 2 | 10 | 13 | 17 | nt | nt
CC(C)CNc1cccc2c1S(=O)(=O)N[C@@H](CC(C)C)CO2 | nt | nt | nt | 4 | 3 | nt | nt
COc1ccccc1C(=O)N1CCC2CCN(C(=O)c3ccccc3)C2C1 (centres undefined) | nt | nt | nt | -21 | 10 | nt | nt
COc1ccccc1CN1CCN(Cc2ccc3ccccc3c2)CC1 | 6 | 2 | 2 | -17 | 14 | nt | nt
CCOC(=O)c1ccc(NC(=O)c2nc(S(=O)(=O)Cc3ccccc3)ncc2Cl)cc1 | -33 | -44 | -74 | -26 | 6 | nt | nt
COc1ccccc1OCC(=O)NNC(=O)C1CCN(c2ncnc3sc(C)c(C)c23)CC1 | 1 | -12 | 36 | 17 | 2 | nt | nt
C=CCn1c(O)c(N=NC(=S)Nc2ccccc2F)c2ccccc21 | 14 | 8 | 16 | 5 | 22 | nt | nt
COc1ccc(C(=O)Nc2ccc(N3CCN(Cc4ccccc4)CC3)cc2)cc1 | 7 | -20 | -12 | -4 | -22 | nt | nt
Cc1ccc(-c2cnc(-c3ccncc3)o2)cc1 | -78 | -71 | -72 | -18 | -49 | nt | nt
Cc1c(C(=O)NCc2ccc3c(c2)OCO3)sc(=O)n1Cc1ccc(S(=O)(=O)N(C)C)cc1 | 37 | 3 | 20 | 17 | 24 | nt | nt
SMILES | NR5A2 inv ag | SRC1 inh | SRC3 inh | SRC2 inh | NR2F2 inh | VP16 Luc counter | COUP-TFII conf
O=C(Nc1nc(-c2ccc(S(=O)(=O)N3CCCCCC3)cc2)cs1)c1ccccc1 | 11 | 26 | 29 | 16 | 54* | 4 | 34
Cc1c(C(=O)NCc2ccc(Cl)c(Cl)c2)sc(=O)n1Cc1ccc(S(C)(=O)=O)cc1 | 13 | 5 | -4 | 13 | 85* | -8 | 4
Cc1ccccc1CN1C(=O)c2ccccc2S1(=O)=O | 2 | 8 | 4 | -2 | -17 | nt | nt
COC(=O)c1cc(S(=O)(=O)N2CCOCC2)c(Cl)cc1N1CCOCC1 | 8 | -16 | -22 | -17 | -7 | nt | nt
COc1cc(OC)cc(C(=O)NNC(=O)c2ccccn2)c1 | 11 | 25 | -11 | -1 | 9 | nt | nt
Cc1ccc(S(=O)(=O)N2CCC(=O)N(CCOCc3ccc(C(F)(F)F)cc3)CC2)cc1 | 18 | 11 | 11 | 14 | 51* | 0 | 38*
CSc1ccccc1C(=O)Nc1nc2ccccc2[nH]1 | -97 | -74 | -87 | -63 | -27 | nt | nt
COc1ccc(-c2csc(NC(=O)C3CCN(c4ncnc5sc(C)c(C)c45)CC3)n2)cc1OC | 18 | 79* | 60 | 23 | 56* | 12 | 87*
O[C@@H]1[C@@H](O)C=C2CCN3Cc4cc5c(cc4[C@H]1C23)OCO5 (some centres undefined) | 98* | 75* | 89* | 36 | 56* | 3 | 26
COc1ccc(S(=O)(=O)N2CCN(CCOc3ccc(Br)cc3)CC2)cc1OC | 7 | 16 | 7 | 31 | 60* | -13 | 27
COc1cc(C(=O)N2CCN(c3ncnc4sc(C)c(C)c34)CC2)cc(OC)c1OC | 34 | 13 | 9 | -5 | 48* | 8 | 48*
O=C(CN1CCN(Cc2ccc(Cl)cc2)C1=O)NCCCN1CCN(c2ccc(F)cc2)CC1 | 24 | 9 | 31 | 15 | 56* | 1 | 13
COc1ccc(CC(=O)Nc2cc(S(=O)(=O)N3CCCCC3)ccc2C)cc1OC | 36 | 5 | 24 | 22 | 60* | 0 | 48*
